Data as given in PubChem BioAssay.
A number with no mark means an inactive call. For some assays here: Results with a measured potency or affinity are listed apart. Calls of active or inactive are those of the source. Unless noted, how the calls were made is not given here.

Tests used:
[1] = antimalarial activity against Dd2 strain (AID 2302;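 active means growth inhibition above 50% at the single 2 µM test dose, taken to imply half-maximal potency below 2 µM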;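 further: 0% = DMSO untreated growth and 100% = chloroquine plus artemisinin killed control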); settings: P. falciparum Dd2 in RBCs, LDH growth readout, 72 h; at 2 µM; stronger effect = higher value
[2] = human hepatoma cell viability loss – ATP luminescence, cytotoxicity control for P. falciparum antimalarial project, primary screen (AID 2303;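 active means inhibition above 50%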;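 further: 0% = DMSO wells and 100% = digitonin-killed cells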); settings: HepG2 viability, 24-48 h, at 10 µM, stronger effect = higher value
[3] = target: L-lactate dehydrogenase (Plasmodium falciparum (isolate CDC / Honduras)) (UniProt Q27743); test: PfLDH activity inhibition – cell lysate, 3D7 strain, counter-screen for P. falciparum growth inhibition project (AID 2304);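 further: 0% = vehicle and 100% = reference inhibitor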; settings: P. falciparum 3D7 crude extract, LDH APAD/NBT absorbance; at 2 µM; stronger effect = higher value
[4] = inhibition of 3D7 malaria parasite growth – strain 3D7 (AID 2306);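 further: 0% = DMSO wells and 100% = chloroquine plus artemisinin control wells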; settings: P. falciparum 3D7 erythrocytic growth, LDH absorbance, 72 h; at 2 µM; stronger effect = higher value
[5] = target: Calcium-dependent protein kinase 1 (Plasmodium falciparum (isolate 3D7)) (UniProt P62344); test: PfCDPK1 kinase inhibitors, biochemical, TCAMS library (AID 1159585; cut-off not given, nearly all actives have IC50 up to about 0.98 µM;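 further: inhibitors leave more ATP so luminescence rises with inhibition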); settings: recombinant PfCDPK1, Kinase-Glo ATP depletion luminescence
[6] = target: Plasmodium falciparum protein kinase 6 (PK6, PF3D7_1337100) (UniProt Q8IDW1); test: PfPK6 kinase inhibitors, biochemical, TCAMS library (AID 1159586); settings: recombinant PfPK6, Kinase-Glo ATP depletion luminescence
[7] = target: Protein kinase 7 (PK7), Plasmodium falciparum 3D7 (PF3D7_0213400) (UniProt Q7YTF7); test: inhibition of Plasmodium PK7 catalytic activity – biochemical, TCAMS antimalarial set, Kinase-Glo luminescence (AID 1159587); settings: recombinant PfPK7, Kinase-Glo ATP depletion luminescence
[8] = target: Calcium-dependent protein kinase 4 (Plasmodium falciparum (isolate 3D7)) (UniProt Q8IBS5); test: PfCDPK4 kinase inhibitors, biochemical, TCAMS library (AID 1159588; cut-off not given, nearly all actives have IC50 up to about 0.91 µM); settings: recombinant PfCDPK4, Kinase-Glo ATP depletion luminescence
Chain of Calcium-dependent protein kinase 4 (Plasmodium falciparum (isolate 3D7)) (Q8IBS5 whole entry, looked up): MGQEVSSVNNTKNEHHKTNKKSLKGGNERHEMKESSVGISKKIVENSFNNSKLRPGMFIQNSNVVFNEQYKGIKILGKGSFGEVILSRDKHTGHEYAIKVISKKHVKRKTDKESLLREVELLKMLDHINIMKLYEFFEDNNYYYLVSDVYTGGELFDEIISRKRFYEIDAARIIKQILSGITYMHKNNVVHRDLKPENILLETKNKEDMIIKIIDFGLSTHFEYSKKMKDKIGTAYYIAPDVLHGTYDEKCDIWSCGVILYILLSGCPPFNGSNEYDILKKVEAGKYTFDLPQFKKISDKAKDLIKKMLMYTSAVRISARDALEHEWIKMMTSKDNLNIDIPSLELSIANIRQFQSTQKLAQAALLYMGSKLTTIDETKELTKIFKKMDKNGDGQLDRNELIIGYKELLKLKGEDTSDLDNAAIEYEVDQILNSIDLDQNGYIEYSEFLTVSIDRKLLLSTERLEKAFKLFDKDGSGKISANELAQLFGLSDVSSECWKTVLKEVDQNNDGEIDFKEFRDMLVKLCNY

Chain of Calcium-dependent protein kinase 1 (Plasmodium falciparum (isolate 3D7)) (P62344 whole entry, looked up): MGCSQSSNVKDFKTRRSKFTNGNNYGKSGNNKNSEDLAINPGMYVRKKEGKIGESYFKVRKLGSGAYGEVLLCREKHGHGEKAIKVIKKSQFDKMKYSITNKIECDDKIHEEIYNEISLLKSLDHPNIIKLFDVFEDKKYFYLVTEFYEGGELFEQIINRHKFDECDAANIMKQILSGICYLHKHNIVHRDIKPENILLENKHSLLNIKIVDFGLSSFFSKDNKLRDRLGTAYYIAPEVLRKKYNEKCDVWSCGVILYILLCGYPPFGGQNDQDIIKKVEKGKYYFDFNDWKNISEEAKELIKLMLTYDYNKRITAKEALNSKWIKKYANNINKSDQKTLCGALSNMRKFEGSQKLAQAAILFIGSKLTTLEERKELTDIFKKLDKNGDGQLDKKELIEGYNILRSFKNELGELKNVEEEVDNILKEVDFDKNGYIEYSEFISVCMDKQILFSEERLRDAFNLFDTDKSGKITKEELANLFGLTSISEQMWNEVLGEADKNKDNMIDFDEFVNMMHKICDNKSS
Chain of L-lactate dehydrogenase (Plasmodium falciparum (isolate CDC / Honduras)) (Q27743 whole entry, looked up): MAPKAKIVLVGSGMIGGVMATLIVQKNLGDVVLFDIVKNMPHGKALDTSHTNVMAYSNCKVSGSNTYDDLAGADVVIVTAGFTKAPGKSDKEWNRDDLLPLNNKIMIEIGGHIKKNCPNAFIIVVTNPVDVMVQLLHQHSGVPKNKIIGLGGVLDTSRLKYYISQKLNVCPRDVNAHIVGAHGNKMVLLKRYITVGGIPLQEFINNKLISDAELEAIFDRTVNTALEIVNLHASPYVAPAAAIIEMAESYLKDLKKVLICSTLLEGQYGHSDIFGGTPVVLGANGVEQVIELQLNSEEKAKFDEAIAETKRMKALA
Chain of Plasmodium falciparum protein kinase 6 (PK6, PF3D7_1337100) (Q8IDW1 1-305): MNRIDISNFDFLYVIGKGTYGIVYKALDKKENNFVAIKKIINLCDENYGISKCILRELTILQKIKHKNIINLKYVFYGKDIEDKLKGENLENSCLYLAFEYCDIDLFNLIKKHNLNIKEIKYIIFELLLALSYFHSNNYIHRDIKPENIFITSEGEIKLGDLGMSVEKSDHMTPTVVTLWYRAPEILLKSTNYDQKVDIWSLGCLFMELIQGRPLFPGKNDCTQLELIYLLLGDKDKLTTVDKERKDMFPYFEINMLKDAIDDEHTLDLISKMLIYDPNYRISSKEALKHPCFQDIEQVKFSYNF
Chain of Protein kinase 7 (PK7), Plasmodium falciparum 3D7 (PF3D7_0213400) (Q7YTF7 1-343): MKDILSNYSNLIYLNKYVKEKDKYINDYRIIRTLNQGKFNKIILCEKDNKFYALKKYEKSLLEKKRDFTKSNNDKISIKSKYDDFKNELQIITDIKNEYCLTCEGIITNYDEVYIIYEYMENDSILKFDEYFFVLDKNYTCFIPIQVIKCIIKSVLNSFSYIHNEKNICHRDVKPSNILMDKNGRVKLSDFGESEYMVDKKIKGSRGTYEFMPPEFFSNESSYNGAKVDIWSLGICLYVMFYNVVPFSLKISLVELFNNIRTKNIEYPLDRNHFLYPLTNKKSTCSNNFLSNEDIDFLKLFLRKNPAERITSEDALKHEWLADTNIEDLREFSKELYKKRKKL

| Structure (SMILES) | growth inhibition [1] | inhibition [2] | inhibition [3] | growth inhibition [4] | outcome [5] | outcome [6] | outcome [7] | outcome [8] |
| --- | --- | --- | --- | --- | --- | --- | --- | --- |
| O=C(N[C@@H](Cc1ccccc1)C(=O)NCCN1CCOCC1)c1ccc(O)c(-c2ccc(Cl)c(Cl)c2)c1 | 31% | -4% | 5% | 97% (active) | inactive | inactive | inactive | inactive |
| O=C(Nc1cccc(C(F)(F)F)c1)NC1CCN(c2ccnc3ccccc23)C1 (stereo not given) | 69% (active) | 23% | -2% | 101% (active) | inactive | inactive | inactive | inactive |
| Cc1cc(C2CCN(CCCCNC(=O)c3ccc(-c4ccc(C(F)(F)F)cc4)cc3)CC2)c(C)cc1OCCO | 3% | 31% | 2% | 99% (active) | inactive | inactive | inactive | inactive |
| CCN(CC)C(=O)C1CCCN(c2cc(C)nc(Nc3ccc(Cl)cc3)n2)C1 (stereo not given) | 64% (active) | 13% | 1% | 94% (active) | inactive | inactive | inactive | inactive |
| Clc1ccc(C=NNc2ccnc3ccccc23)cc1 | 97% (active) | 5% | 1% | 100% (active) | inactive | inactive | inactive | inactive |
| Cc1ccc(S(=O)(=O)n2cc(-c3ccnc(N)c3)c3cc(Br)cnc32)cc1 | 31% | 8% | 1% | 98% (active) | inactive | inactive | inactive | inactive |
| CN(C)CCNCc1ncsc1-c1ccc2c(Nc3ccc(F)cc3Cl)ccnc2c1 | 95% (active) | -1% | 0% | 100% (active) | inactive | inactive | inactive | inactive |
| Cc1[nH]c2ccccc2c1C(=O)C(C)Sc1n[nH]c(-c2ccccc2Br)n1 (stereo not given) | 100% (active) | -7% | -3% | 101% (active) | inactive | inactive | inactive | inactive |
| Cc1nc2ccc(/C=C/C(=O)NC3CCC(CCN4CCc5ccc(C#N)cc5CC4)CC3)cc2[nH]1 (stereo not given) | 21% | 7% | -2% | 88% (active) | inactive | inactive | inactive | inactive |
| COc1ccc(O)cc1Cc1cnc2nc(N)nc(N)c2c1C | 97% (active) | 67% (active) | -2% | 92% (active) | inactive | inactive | inactive | inactive |
| c1ccc(Oc2ccc(Nc3ccnc4cc(-c5ccc(CNCCN6CCOCC6)o5)ccc34)cc2)nc1 | 100% (active) | -7% | -2% | 101% (active) | inactive | inactive | inactive | inactive |
| CC(C)COc1ccc(Cl)cc1Cc1ccc(-c2nc3cc(F)c(F)cc3[nH]2)o1 | 96% (active) | 27% | 4% | 95% (active) | inactive | inactive | inactive | inactive |
| CC(C)(C)c1ccc(CN2CCC(NC(=O)c3ccc(-c4cccc(C(F)(F)F)c4)s3)CC2)cc1 | 96% (active) | 97% (active) | -5% | 100% (active) | inactive | inactive | inactive | inactive |
| COc1cc(CNCCCNc2nc3ccsc3c(=O)[nH]2)c2[nH]cc(Cl)c2c1 | -2% | 29% | 2% | 96% (active) | inactive | inactive | inactive | inactive |
| Cc1cccc2[nH]c(-c3cccc(-c4ccc(NC(=O)CC5NC(=O)c6ccccc65)cc4)c3)nc12 (stereo not given) | 67% (active) | 30% | -7% | 100% (active) | inactive | inactive | inactive | inactive |
| COc1ccc(Nc2ncc3c(-c4cccc(NC(=O)Cc5cccc(F)c5)c4)c[nH]c3n2)cc1OC | 68% (active) | 24% | 2% | 101% (active) | inactive | inactive | inactive | inactive |
| COc1cc(NC(=O)/C=C/c2ccccc2OC(F)(F)F)cc(OCCN2CCCCC2)c1 | 6% | 25% | 0% | 96% (active) | inactive | inactive | inactive | inactive |
| CN1CCN(c2ccc(Nc3c4ccccc4nc4ccccc34)cc2)CC1 | 94% (active) | -3% | -4% | 100% (active) | inactive | inactive | inactive | inactive |
| COc1ccc(-c2cccc(NC(=O)c3cccc(C#N)c3)c2)cc1CNC(C)C | 51% (active) | 22% | 0% | 101% (active) | inactive | inactive | inactive | inactive |
| Cc1cc(CN2CC[C@H](NC(=O)c3ccc(Cl)c(Cl)c3)C2)ccc1OC1CCN(C)C1 (stereo not given in full) | 24% | 71% (active) | -3% | 101% (active) | inactive | inactive | inactive | inactive |

| Structure (SMILES) | growth inhibition [1] | inhibition [2] | inhibition [3] | growth inhibition [4] | outcome [5] | outcome [6] | outcome [7] | outcome [8] |
| --- | --- | --- | --- | --- | --- | --- | --- | --- |
| CN1CCCN(Cc2ccc(-c3cccc(NC(=O)c4cccc(C#N)c4)c3)cc2)CC1 | 64% (active) | 17% | -2% | 101% (active) | inactive | inactive | inactive | inactive |
| Cc1cc(OCCCN2CCC(NS(=O)(=O)c3ccc(Cl)c(Cl)c3)CC2)c2ccccc2n1 | 35% | 11% | 1% | 96% (active) | inactive | inactive | inactive | inactive |
| N#Cc1cc(C(=O)c2cc(Br)ccc2O)cn(-c2cc(Cl)cc(Cl)c2)c1=O | 35% | 42% | -5% | 98% (active) | inactive | inactive | inactive | inactive |
| Clc1ccc(OCCC2CCN(CCCCCCCN3CCC(CCOc4ccc(Cl)c(Cl)c4)CC3)CC2)cc1Cl | 82% (active) | 100% (active) | -5% | 99% (active) | inactive | inactive | inactive | inactive |
| Cc1cccc2[nH]c(-c3ccc(-c4cccc(CNCc5ccccc5)c4)s3)nc12 | 50% (active) | 3% | -3% | 99% (active) | inactive | inactive | inactive | inactive |
| COc1ccc(CC2(c3ccc(F)cc3)N=C(N)N(CCCc3cccnc3)C2=O)cc1 (stereo not given) | 97% (active) | 12% | 0% | 98% (active) | inactive | inactive | inactive | inactive |
| CC(C)(C)c1ccc2nc(-c3ccc(/C=C/C(=O)NCc4cccc(C(F)(F)F)c4)cc3)[nH]c2c1 | 11% | 31% | -16% | 93% (active) | inactive | inactive | inactive | inactive |
| CC(C)(NCc1ccc(OC(F)(F)F)cc1)c1nc(-c2ccc(Cl)c(O)c2)c(-c2ccncc2)[nH]1 | 32% | 65% (active) | -8% | 94% (active) | inactive | inactive | inactive | inactive |
| CCCNC(=O)c1cncc(-c2ccc(CNCCCc3ccccc3)cc2)c1 | 29% | -13% | 0% | 101% (active) | inactive | inactive | inactive | inactive |
| COc1ccccc1N1CCN(CCCCNC(=O)c2ccc(NC(=O)c3ccc(C(F)(F)F)cc3)cc2)CC1 | 37% | 25% | 0% | 100% (active) | inactive | inactive | inactive | inactive |
| Cc1cc(-c2cccc(CNCCc3ccc(Cl)cc3)c2)cnc1N | 3% | 19% | 0% | 90% (active) | inactive | inactive | inactive | inactive |
| Cc1cccc2c(C(=O)NC3CCN(Cc4ccccc4)CC3)cc(-c3cccnc3)nc12 | 10% | 12% | -2% | 81% (active) | inactive | inactive | inactive | inactive |
| O=C1CCCN1CCCNCc1ccc(-c2ccc(-c3nc4ccc(C(F)(F)F)cc4[nH]3)cc2)cc1 | 98% (active) | 10% | -5% | 101% (active) | inactive | inactive | inactive | inactive |
| CCN(Cc1ccc(-c2ccc(C(F)(F)F)cc2)cc1)C(=O)Cn1c(SCc2cccc(F)c2F)cc(=O)c2cc(CN3CCCCC3)ccc21 | 50% (active) | 95% (active) | 2% | 101% (active) | inactive | inactive | inactive | inactive |
| Cc1cnc(CNCc2ccc(S(=O)(=O)Nc3ccc(Oc4cccc(Cl)c4)cc3)cc2)cn1 | -1% | 4% | 7% | 97% (active) | inactive | inactive | inactive | inactive |
| CCC(C)c1ccc(NC(=O)Nc2ccc(Cn3ncc(N4CCCNCC4)c(Cl)c3=O)cc2)cc1 (stereo not given) | 31% | -6% | -2% | 83% (active) | inactive | inactive | inactive | inactive |
| Cc1ccc2c(c1)nc(N)n2C[C@H](O)c1ccccc1 | 74% (active) | -3% | 7% | 100% (active) | inactive | inactive | inactive | inactive |
| Cc1cc(N[C@@H](CC(C)C)C(=O)NCc2cccs2)nc(Nc2ccccc2)n1 | 57% (active) | 18% | 1% | 100% (active) | inactive | inactive | inactive | inactive |
| CS(=O)(=O)c1cccc2sc(N3CCN(C(=O)c4ccc([N+](=O)[O-])o4)CC3)nc12 | 61% (active) | -26% | -4% | 84% (active) | inactive | inactive | inactive | inactive |
| NC1CCCN(Cc2cccc(-c3ccc(-c4nc5ccc(C(F)(F)F)cc5[nH]4)cc3)c2)C1 (stereo not given) | 96% (active) | 47% | -3% | 99% (active) | inactive | inactive | inactive | inactive |
